# The list is not random: actives were taken first. Their share in the collection is about 1.9%.
# CXXC DNA block – qHTS Fluorescence Polarization Assay for Inhibitors of MLL CXXC domain - DNA interaction | MLL-CXXC / FITC-HOXA9 DNA fluorescence polarization | Potency, µM (doses to about 115 µM), inactives show at the top dose activity change, negative = inhibition, most hits filed as inhibitors | 290,000 compounds, 0.037% hits | AID 2662, 2010; active means well fitted inhibition curve with a large enough effect in the polarisation, with a control signal flat, not every such curve was filed as active; inconclusive means small, poorly fitted or top-dose-only effect, or effect the other way, or a change in a side signal; inactive means no such curve, though single readings can be large or run the other way; the % refers to the polarisation; further: potency means the concentration at half of the fitted maximal effect
#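 Purified MLL-CXXC (added from a 7 uM solution) was preincubated 5 min at ambient with pinned compounds in 50 mM Tris-HCl pH 7.5, 50 mM NaCl, 1 mM DTT, 0.05% BSA. Fluorescein-labeled HOX-A9 DNA (50 nM solution) followed, 30 min, then polarization read.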
# Menin MLL FP TR – qHTS Assay for Inhibitors Targeting the Menin-MLL Interaction in MLL Related Leukemias: Competition With Texas Red Labeled MLL-derived Mutant Peptide; Menin + Texas Red MLL mutant peptide, fluorescence polarization; Potency, µM (titrated, usually from 61.6 µM), inactives show top-dose FP activity change, negative = inhibition, most hits filed as inhibitors; 270,000 compounds, 0.23% hits; AID 1768, 2009; active means well fitted inhibition curve with a large enough effect in the polarisation, with a control signal flat, not every such curve was filed as active; inconclusive means small, poorly fitted or top-dose-only effect, or effect the other way, or a change in a side signal; inactive means no such curve, though single readings can be large or run the other way; the % refers to the polarisation; further: potency means the concentration at half of the fitted maximal effect; % of control where 0% means no effect
# Menin MLL FP FL – qHTS Assay for Inhibitors Targeting the Menin-MLL Interaction in MLL Related Leukemias: Competition With Fluorescein Labeled MLL-derived Peptide | Fluorescence polarization, fluorescein-MLL peptide displacement from menin | FP activity change, % at 61.4 µM | 290,000 tested, under 10 active | AID 1766, 2009; active means well fitted curve in the direction sought with a large enough effect in the polarisation, not every such curve was filed as active; inconclusive means small, poorly fitted or top-dose-only effect, or effect the other way, or a change in a side signal; inactive means no such curve, though single readings can be large or run the other way; the % refers to the polarisation; further: % of control where 0% means no effect
# ClpP mod – qHTS Assay for Activators of ClpP. purified B. subtilis ClpP, FRET peptide cleavage, 20 min. AID 651965, 2013. ATP-dependent Clp protease proteolytic subunit (Bacillus subtilis (strain 168)), P80244. 340,000 compounds, 1.9% hits. Potency, µM (highest dose often 57.5 µM), without a hit: at the highest dose activity change, negative = active; active means well fitted falling curve with a large enough effect; inconclusive means small, poorly fitted or top-dose-only effect; inactive means no such curve, though single readings can be large or run the other way; further: potency means the concentration at half of the fitted maximal effect; the source files actives as falling curves though it sought activators and does not explain the sign; nearly all actives have a fitted effect of over 65% in size
# Target sequence (P80244 whole entry, looked up): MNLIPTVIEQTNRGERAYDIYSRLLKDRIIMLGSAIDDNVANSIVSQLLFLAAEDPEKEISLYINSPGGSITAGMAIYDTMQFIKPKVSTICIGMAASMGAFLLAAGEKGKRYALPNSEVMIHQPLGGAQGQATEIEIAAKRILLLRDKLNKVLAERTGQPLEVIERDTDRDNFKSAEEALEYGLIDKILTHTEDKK
#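 Purified B. subtilis ClpP, 10 microg/mL final in Tris/HCl pH8 with KCl, BSA, glycerol and Tween-20, cleaved an Abz/nitrotyrosine-quenched decapeptide. Fluorescence (ex 320, em 430) was read at 0 and 20 min at room temperature. Delta was normalized to 5.8 microM ADEP and DMSO/no-enzyme controls.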
# PINK1 modulator – A Quantitative High throughput Screen to Identify Chemical Modulators of PINK1 Expression; 410,000 compounds, 0.2% hits; PINK1 immunofluorescence, high-content cytometry, 24 h; Potency, µM (top dose mostly 76.6 µM), inactives show at the highest dose activation (PINK1 increase), usual class: activators; active means well fitted activation curve with a large enough effect; inconclusive means small, poorly fitted or top-dose-only effect; cell line not stated here; further: potency means the concentration at half of the fitted maximal effect; % of control where 0% means no effect; nearly all actives have a fitted effect of over 65% in size
#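 PINK1 protein, normally rapidly degraded, was detected by immunofluorescence after 24 hour compound treatment of a stable cell line. Titration data (5 concentrations) came from laser-scanning cytometry, with CCCP-treated wells as controls.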
# Epigenetic derep – Quantitative High-Throughput Screen for Regulators of Epigenetic Control; 280,000 compounds, 0.2% hits; Potency, µM (doses to about 53.9 µM), for inactives: at the highest dose GFP activation, actives largely listed as activators; murine LDR cells, GFP reporter derepression, 30 h; active means well fitted activation curve with a large enough effect; inconclusive means small, poorly fitted or top-dose-only effect; further: potency means the concentration at half of the fitted maximal effect; % of control where 0% means no effect; nearly all actives have a fitted effect of over 60% in size
#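 GFP-positive cell count by laser-scanning cytometry (objects 20–120 um) after 30 h, 37 C compound exposure of murine LDR cells; reporter is CMV-GFP integrated at a silenced locus, inducible by HDAC or DNMT inhibitors.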
# Active calls of the source: *; ? = inconclusive; . = not tested or not shown; ! = a repeat was not active; [ ] = remark or other dose.
SMILES,CXXC DNA block,Menin MLL FP TR,Menin MLL FP FL,ClpP mod,PINK1 modulator,Epigenetic derep
CCCCOc1ccc(-c2cc(C(F)(F)F)c(C#N)c(SCC(=O)O)n2)cc1,?,32%,?,.,?,25µM*
Cc1c(NCc2ccncc2)cccc1C(=O)O,-2%,-15%,2,0%,0%,.
COc1ccc(CN2CCC3(CCC(CNC(=O)c4ccco4)O3)CC2)c(OC)c1C (configuration not stated),.,.,.,.,0%,.
COc1cc(OC)c(-c2nn3c(-c4ccco4)nnc3s2)cc1OC,2%,?,6,28µM*,1%,2%
CN1N/C(=C\c2ccccc2)N=C2C(=O)N(C)C(=O)N=C21,.,.,.,-2%,1%,.
COC(=O)c1nn(-c2ccc3c(c2)CCN3C(C)=O)cc1O,-9%,-14%,-1,7.1µM*,-1%[38.3 µM],-1%
CCn1c(/C=C/c2c(C)n(CC)c3ccccc23)nc2ccccc2c1=O,-8%,?,?,0%,18µM*,-1%
c1csc(Cn2c(-c3cccs3)nc3ccccc32)c1,-3%,-20%,1,32µM*,-5%[38.3 µM],0%
Oc1ccc(NC(=S)Nc2ccc(F)cc2)cc1,8%,1%,2,2%,2%,.
COc1ccc(NC(=O)c2cc(-c3ccc(OC)c(OC)c3)on2)cc1OC,1%,-10%,2,22µM*,-5%[38.3 µM],-1%
Nc1c(C(=O)O)ccc2c1C(=O)c1ccccc1C2=O,?,?,?,.,-2%,-3%
COc1ccc2cc(-c3cc(C(=O)O)c4ccccc4n3)ccc2c1,8%,.,-1,25µM*,-2%,1%
Cc1nc2sccn2c1CN1CCOc2ccc(CN3CCN(c4ccc(F)cc4)CC3)cc2C1,.,.,.,.,0%,.
O=C(c1ccc(Cn2c(=S)[nH]c3ccc(N4CCOCC4)cc3c2=O)cc1)N1CCN(c2ccc(F)cc2)CC1,8%,10%,2,20µM*,2%,0%
NC(=S)n1[nH]c(-c2ccc([N+](=O)[O-])cc2)c(N=Nc2cccc(Cl)c2)c1=O,-17%,?,-8,.,13µM*,-1%
COc1ccc(-c2cc3nc4c(c(=O)n3[nH]2)CCC4)cc1,6%,-10%,0,22µM*,8%,-1%
CSc1nc(-c2ccccc2)c(-c2ccccc2)[nH]1,2%,-23%,-1,16µM*,2%,-2%
CN(C)CCN(Cc1ccco1)C(=O)c1cc2c(Cl)nc3ccccc3c2s1,5%,-24%,-5,-2%,-2%,-4%
N#Cc1c(C(F)(F)F)cc(-c2cccs2)nc1SCC(=O)Nc1ccc(Cl)cc1,.,.,.,38%,2%,10µM*
CCOC(=O)c1c(C)nc2c(C#N)cnn2c1C,-1%,9%,5,?,2%,-1%
Fc1cccc(CO/N=C/c2c(-c3ccccc3)nc3ccc(Cl)cn23)c1,-5%,-8%,-2,?,5%,0%
Cc1ccc(-c2nc3cc(NC(=O)C(C)C)ccc3o2)cc1C,2%,7%,3,28µM*,22%[38.3 µM],-1%
Cc1ccc2nc(-c3ccc(NC(=O)c4ccc(S(C)(=O)=O)cc4)cc3)sc2c1,.,.,.,-11%,0%,1%
CN(C)c1ccc(/C=C2\C=Nc3ccccc32)cc1,.,.,.,-12%,0%,.
COc1cccc(NC(=O)c2ccccc2OCC(=O)Nc2ccc(Br)cc2)c1,.,.,.,-13%,3%,.
SMILES,CXXC DNA block,Menin MLL FP TR,Menin MLL FP FL,ClpP mod,PINK1 modulator,Epigenetic derep
Cc1ccc2c(c1)-c1cc(C)nn1C(c1sccc1C)N2 (configuration not stated),5%,-10%,1,16µM*,3%,-1%
Cc1ccc(-c2ccccc2NC(=O)C2C3C=CC(C3)C2C(=O)O)o1 (configuration not stated),-3%,9%,9,25µM*,2%,0%
CSc1ccc(CCNC(=O)c2ccc(-c3nc(COc4ccc(C)cc4)c(C)o3)cc2)cc1,.,.,.,0%,1%,-6%
COc1ccc2[nH]c(=O)c(CN(CCc3ccccc3)C(C)=O)cc2c1,-3%,-8%,1,28µM*,0%[38.3 µM],0%
O=C1CC(c2ccccc2)(c2ccccc2)c2ccccc21,.,.,.,32µM*,8%,.
COc1ccc(CCNc2ncnc3sc(C(=O)N4CCCCC4)c(C)c23)cc1OC,.,.,.,.,2%,.
COC(c1ccc2c(c1)CN(C(=O)Cn1nc(C)c3ccccc3c1=O)CCO2)C1CCCCC1 (configuration not stated),.,.,.,.,1%,.
Cc1cccc(C2NC(=O)c3ccccc3N2)c1 (configuration not stated),.,.,.,28µM*,?,.
Nc1ccc2nc(-c3ccccn3)[nH]c2c1,2%,5%,4,32µM*,18%,?
CCc1nc(N2CCOCC2)c(C#N)c2c1COC(C)(C)C2,12%,-4%,5,?,1%,-1%
CCCCS(=O)(=O)Nc1ccc2cn[nH]c2c1,-11%,0%,2,.,2%,0%
FC(F)(F)c1nnc2sc(-c3cccs3)nn12,-7%,5%,-2,28µM*,-2%,0%
Cc1cc(C)c2nc(N3CCOCC3)c(C#N)cc2c1,-10%,-18%,4,.,1%,.
Cc1ccc(Oc2nc3ccccn3c(=O)c2/C=C(\C#N)c2nc3ccccc3s2)c(C)c1,.,.,.,4%,2%,-1%
COc1cc(/C=N/NC(=O)c2cc(-c3ccco3)nc3ccccc23)cc(OC)c1O,0%,.,2,-16%,1%,1%
Clc1ccc(-c2cn3cc(Cl)ccc3n2)cc1,-1%,-8%,5,?,1%,.
Cc1cc(C)n2cc(CSc3nnnn3C)nc2n1,6%,-7%,-5,25µM*,3%,-1%
COc1ccc(C(=O)NCC2Cc3cc(C)cc(-c4nc5ccccc5s4)c3O2)c(OC)c1OC (configuration not stated),.,.,.,.,-1%,.
COC(=O)c1ccc(NC(=O)Nc2ccc([N+](=O)[O-])cc2)cc1,26%,?,1,4%,35µM*,.
N#Cc1c(N)nc2c(c1-c1ccco1)CCCCC2,.,.,.,-20%,2%[38.3 µM],.
CCCCCn1c(=O)c(Cc2ccccc2)c(O)c2ccccc21,-4%,16%,2,14µM*,-1%[38.3 µM],-1%
COc1cccc(CNC(=O)CCn2cccn2)c1,.,.,.,2%,-2%,0%
N#Cc1c(/N=C/c2ccccc2)oc(-c2ccccc2)c1-c1ccccc1,14%,30%,1,35µM*,0%[38.3 µM],-1%
Cc1cnc(-n2ncc(C(=O)N(C)CC3COCCO3)c2C2CC2)nc1-c1cccs1 (configuration not stated),.,.,.,.,0%,.

# Assay outcomes from PubChem BioAssay.
